Consider 18 compounds from PubChem BioAssay.

Assay [1] is described as follows: stimulators of nuclear beta-catenin in C2C12, primary screen, imaging, WNT3A-conditioned medium, mouse C2C12, NPC library (AID 1117326; in the data active = nuclear beta-catenin stimulation mostly above about 4.2%, no sharp cut-off; inactive = mostly below about 10%). As to conditions: stronger effect = higher value.
A short description of assay [2]: growth inhibition of GSK3B-pretreated HCT116 cells – cell-based, CellTiter-Glo, 0.2 to 20 µM (AID 1117336;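 active = compounds lowering colon cancer cell viability after pretreatment blocking the GSK3B kinase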). As to conditions: HCT116 viability after GSK3B inhibitor, at 20 µM, stronger effect = higher value. (In general: ATP-based viability assays read luminescence as a measure of living cells.)
A short description of assay [3]: HCT116 colon cancer cell growth inhibition, primary screen, CellTiter-Glo luminescence, NPC library (AID 1117342;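 active = compounds that lower survival of HCT116 colon cancer cells in the luminescence readout, no numeric limit stated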). As to conditions: at 20 µM (top of the series).
Assay [4] is described as follows: CellTiter-Glo luminescent readout of SW480 viability loss, NPC library primary (AID 1117343;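 active = compounds that lower viability of the colon cancer cells in the luminescence readout, with no numeric limit stated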). As to conditions: CellTiter-Glo luminescence; at 20 µM (top of the series).
Assay [5] is described as follows: decreased DLD-1 cellular survival, CellTiter-Glo luminescent readout, NPC compound collection, primary HTS (AID 1117346;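 active = compounds that lower survival of DLD-1 colon cancer cells in the luminescence readout, no cutoff given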). Particulars: DLD-1 viability, CellTiter-Glo luminescence; at 20 µM (top of the series).
Assay [6] can be described thus: stimulators of insulin release from INS-1E, primary screen, cell-based, 5 mM glucose, NPC library (AID 1117329;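 active = compound raises insulin release from rat beta cells at 5 mM glucose, no numeric limit stated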). Particulars: rat INS-1E insulin secretion, at 10 µM, stronger effect = higher value.
The nature of assay [7]: glucagon-like peptide 1 release enhancers, primary assay, NCI-H716 cell line, NPC library (AID 1117341;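 active = compound raises GLP1 secretion from the human gut endocrine cells, with no numeric limit stated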). As to conditions: NCI-H716 cells, at 10 µM, stronger effect = higher value.
In assay [8] the target is 6-phosphogluconate dehydrogenase, decarboxylating (Homo sapiens) (UniProt P52209). Description: 6PGD enzyme inhibitors, primary screen, biochemical, human, recombinant enzyme, NADPH absorbance (AID 1159550). As to conditions: recombinant 6PGD, NADPH absorbance 341 nm; at 10 µM; stronger effect = higher value.
The nature of assay [9]: hESC survival regulators, cell-based (AID 493140; call rule not given here;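 note: cells exposed to compounds for four days before counting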). As to conditions: human embryonic stem cell survival screen; stronger effect = higher value.
In assay [10] the test system is Aerobactin synthetase IucA (Klebsiella pneumoniae, hypervirulent). Description: IucA enzyme inhibition, biochemical, LOPAC library, absorbance readout (AID 1346212; call rule not given here;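 note: 100% = no compound wells and 0% = no enzyme wells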). As to conditions: IucA enzyme assay, absorbance (OD) readout; stronger effect = lower value;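 tested at 8 µM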.
Assay [11] can be described thus: sensitizers of A549 cells to miR-34 induction, primary screen, imaging, A549 dox-inducible miR-34, nuclei and caspase counts (AID 1347080;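 active = compounds whose cell count with miR-34 switched on is under 0.7 times the count with it off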). Particulars: A549 miR-34 inducible, Hoechst nuclei count, 48 h.
Assay [12] can be described thus: survival rescue of mitochondrial mutant cells in low glucose, primary screen, MELAS cybrids, Rieske KO mouse fibroblasts, CellTiter-Glo (AID 1508586;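 active = mean z-score across replicates of 1.96 or higher in either the MELAS or the Rieske mutant cell line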;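 note: z relative to plate mean and SD of compound and empty wells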).
The target of assay [13] is NAD(+) hydrolase SARM1 (Homo sapiens) (UniProt Q6SZW1). Description: SARM1 TIR NADase inhibitors, cell lysate, NAD-Glo luminescence (AID 1508614;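 active = compound whose remaining NAD level is above about 45 nM, limit read from the data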;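 note: higher remaining NAD means stronger inhibition of SARM1 NADase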). As to conditions: SAM-TIR HEK293T lysate NADase, at 1 µM, stronger effect = higher value.
The target of assay [14] is Mitogen-activated protein kinase 7 (Homo sapiens) (UniProt Q13164). Description: ERK5 transactivation activators in reporter cells, primary screen, cell-based, HTS (AID 1508626;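 active = luciferase signal above three times the same-plate solvent-only control wells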;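 note: luciferase driven by Gal4-ERK5 fusion binding five Gal4 sites before minimal TATA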). As to conditions: HeLa Gal4-ERK5 transactivation, 18 h, at 5 µM, stronger effect = higher value.
Assay [15] is described as follows: viability rescue of complex I mutant cybrids, primary screen, cell-based, galactose medium, ATP luminescence (AID 1645843;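 active = z-score of at least 1.8 in each of two replicates, scored against plate mean and spread of sample wells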;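 note: positive z means more ATP and so rescue of galactose-driven cybrid death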). As to conditions: complex I mutant cybrid cells, 72 h, stronger effect = higher value.
A short description of assay [16]: liver-stage malaria parasite growth inhibition, primary screen, cell-based, HepG2, luciferase luminescence, HepG2 viability (AID 624349; in the data active = parasite load remaining mostly below about 12%, no sharp cut-off; inactive = mostly above about 10%;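 note: 100% = mean of DMSO negative control wells on the same plate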). Particulars: P. berghei liver stage in HepG2, luciferase luminescence, concentration not given here; parasite load remaining: stronger effect = lower value; viability: measured here: HepG2 viability without parasites.
Assay [17] concerns Aerobactin synthetase IucA (Klebsiella pneumoniae hvKP1). Description: Biochemical IucA enzyme inhibition primary screen of the Spectrum library (AID 1346200; call rule not given here;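 note: 100% = wells without compound and 0% = wells lacking enzyme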). As to conditions: malachite green pyrophosphate, A620, at 8 µM, stronger effect = lower value.
Assay [18] is described as follows: differential killing of epithelial or mesenchymal cells, primary screen, imaging, PC-3E GFP, TEM4-18 mCherry, co-culture (AID 1345086;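 active = compounds killing one labelled cell type while sparing the other, by normalised counts and ratio limits, not self-fluorescent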;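 for all read-outs here: cells exposed to compound for 72 h before imaging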;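 for red/green cell ratio (normalised): normalised mesenchymal count divided by normalised epithelial count so high means epithelial killing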). As to conditions: imaging cell counts, at 1 µM; for red/green cell ratio (normalised): actives lie on both sides.
Setting [19] is: measured here: relative caspase fold change +Dox/-Dox.
Setting [20] is: measured here: total cells with miR-34 induction, stronger effect = lower value.
Where [21] appears, read: measured here: total cells without miR-34 induction.
Setting [22] is: counts scaled to control wells, 1 = unselective.
Where [23] appears, read: measured here: epithelial PC-3E GFP cell survival.
[24] abbreviates: measured here: mesenchymal TEM4-18 mCherry cell survival.

Several values for one entry are separate records, joined by “and”; a condition that tells them apart may be missing. Equal values may be shown once. Activity calls are given as the source filed them.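 Rule for the calls, unless noted: active = at least 20% inhibition of 6-phosphogluconate dehydrogenase activity; inactive = the rest.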

By inhibition is commonly meant the change of the read-out against control, counted positive when it falls. As usually defined, the remaining activity is the signal under treatment as a percentage of the control signal. The term viability denotes the share of living cells, or the viability signal relative to a control.

6-phosphogluconate dehydrogenase, decarboxylating (Homo sapiens), sequence (P52209 whole entry, looked up): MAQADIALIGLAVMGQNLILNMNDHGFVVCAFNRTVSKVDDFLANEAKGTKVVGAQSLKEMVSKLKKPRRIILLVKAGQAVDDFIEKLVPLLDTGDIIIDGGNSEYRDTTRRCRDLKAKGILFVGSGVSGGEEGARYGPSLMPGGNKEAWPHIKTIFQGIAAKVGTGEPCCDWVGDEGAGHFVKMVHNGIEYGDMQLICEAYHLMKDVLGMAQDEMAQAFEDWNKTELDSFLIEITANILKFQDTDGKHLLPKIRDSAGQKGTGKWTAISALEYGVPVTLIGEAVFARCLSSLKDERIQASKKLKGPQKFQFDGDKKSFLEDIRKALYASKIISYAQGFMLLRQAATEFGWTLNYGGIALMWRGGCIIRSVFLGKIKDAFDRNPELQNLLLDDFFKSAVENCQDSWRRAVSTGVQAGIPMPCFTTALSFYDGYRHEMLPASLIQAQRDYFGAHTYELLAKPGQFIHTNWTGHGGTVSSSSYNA
Mitogen-activated protein kinase 7 (Homo sapiens), sequence (Q13164 whole entry, looked up, the tested form may be a part): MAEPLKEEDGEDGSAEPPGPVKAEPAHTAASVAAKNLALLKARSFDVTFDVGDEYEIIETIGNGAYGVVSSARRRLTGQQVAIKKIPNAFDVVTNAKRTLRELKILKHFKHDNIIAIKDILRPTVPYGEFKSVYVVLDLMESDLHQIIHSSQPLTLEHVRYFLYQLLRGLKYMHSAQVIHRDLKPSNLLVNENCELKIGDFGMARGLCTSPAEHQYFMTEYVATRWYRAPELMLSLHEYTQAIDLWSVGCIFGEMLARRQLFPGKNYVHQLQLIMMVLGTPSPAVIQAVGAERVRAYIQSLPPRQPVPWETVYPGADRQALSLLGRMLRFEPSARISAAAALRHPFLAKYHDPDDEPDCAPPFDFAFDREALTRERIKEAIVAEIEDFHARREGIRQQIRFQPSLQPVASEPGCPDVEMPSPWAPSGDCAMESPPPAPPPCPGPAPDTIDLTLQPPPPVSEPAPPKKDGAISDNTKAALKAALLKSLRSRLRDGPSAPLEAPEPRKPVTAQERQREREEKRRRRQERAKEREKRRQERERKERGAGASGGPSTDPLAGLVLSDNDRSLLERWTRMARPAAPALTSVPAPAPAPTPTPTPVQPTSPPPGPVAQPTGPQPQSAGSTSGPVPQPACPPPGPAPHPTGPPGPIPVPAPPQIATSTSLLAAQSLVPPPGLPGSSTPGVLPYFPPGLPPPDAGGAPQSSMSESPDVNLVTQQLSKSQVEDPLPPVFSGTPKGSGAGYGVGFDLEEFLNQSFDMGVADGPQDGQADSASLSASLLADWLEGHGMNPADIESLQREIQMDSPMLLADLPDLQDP
NAD(+) hydrolase SARM1 (Homo sapiens), sequence (Q6SZW1 whole entry, looked up, the tested form may be a part): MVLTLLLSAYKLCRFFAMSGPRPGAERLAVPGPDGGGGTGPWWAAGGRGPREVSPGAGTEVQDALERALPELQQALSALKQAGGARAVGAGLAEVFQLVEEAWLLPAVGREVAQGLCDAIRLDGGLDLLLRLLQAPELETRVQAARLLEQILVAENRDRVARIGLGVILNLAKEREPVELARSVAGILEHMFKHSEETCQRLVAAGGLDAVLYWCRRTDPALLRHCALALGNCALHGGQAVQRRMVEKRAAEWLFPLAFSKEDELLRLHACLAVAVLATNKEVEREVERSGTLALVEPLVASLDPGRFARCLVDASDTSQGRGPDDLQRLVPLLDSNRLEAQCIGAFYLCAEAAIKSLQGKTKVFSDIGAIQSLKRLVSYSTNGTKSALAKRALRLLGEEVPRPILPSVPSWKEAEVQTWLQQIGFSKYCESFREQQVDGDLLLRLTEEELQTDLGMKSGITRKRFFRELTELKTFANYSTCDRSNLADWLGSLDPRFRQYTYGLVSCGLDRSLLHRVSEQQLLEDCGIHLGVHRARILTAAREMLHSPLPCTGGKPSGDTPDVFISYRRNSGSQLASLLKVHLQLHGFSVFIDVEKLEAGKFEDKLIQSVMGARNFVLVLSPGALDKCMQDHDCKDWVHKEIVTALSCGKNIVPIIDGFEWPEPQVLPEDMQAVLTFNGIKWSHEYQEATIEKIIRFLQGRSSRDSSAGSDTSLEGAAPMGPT

On to `O=C1NCN(c2ccccc2)C12CCN(CCCOc1ccc(F)cc1)CC2`, for which the nuclear beta-catenin stimulation is 0.4% (inactive) in assay [1] (at 10 µM) and 8.5% in assay [1] (stimulation, at 2 µM). The viability decrease in [2] is 84.2% (active). The inhibition of viability in assay [3] is 59.4% (active). In addition, the viability decrease (inhibition) in [4] was 91% (active); in assay [5], 87.1% (active).
In the case of `CCOP(=S)(OCC)SCSc1ccc(Cl)cc1`, the nuclear beta-catenin stimulation is 1.3% (inactive) in assay [1] (at 10 µM) and -1.3% in [1] (stimulation, at 2 µM). The insulin secretion stimulation in assay [6] is -1.15% (inactive). In assay [7], the GLP1 secretion stimulation is -0.9% (inactive).
For the compound `ClC1=C(Cl)[C@]2(Cl)[C@H]3[C@H]([C@@H]4C=C[C@H]3C4)[C@@]1(Cl)C2(Cl)Cl`, the inhibition in assay [8] is 6.64% (inactive).
The same measure, in the same setting: the result for `CCC1(O)CC(OC2CC(N(C)C)C(O)C(C)O2)c2c(cc3c(c2O)C(=O)c2c(O)ccc(O)c2C3=O)C1C(=O)OC` (centres undefined) reads -0.278% (inactive).
Same read-out and setting: the result for `CC(=O)O[C@@H]1[C@H]2CC[C@H]3[C@@](C)(O)[C@@H]4C[C@H](O)C(C)(C)[C@@]4(O)[C@H](O)C[C@@]13C[C@@]2(C)O` reads 8.37% (inactive); that for `c1cc2c(cc1[C@H]1OC[C@@H]3[C@H]1CO[C@H]3c1ccc3c(c1)OCO3)OCO2`, -14.7% (inactive); that for `ClC(Cl)=C(c1ccc(Cl)cc1)c1ccc(Cl)cc1`, -15% (inactive).
With `O=C1CC[C@@]2(O)[C@H]3Cc4ccc(O)c5c4[C@@]2(CCN3CC2CC2)[C@H]1O5`, the survival in assay [9] is 16.1 (inactive). Also, the inhibition in assay [8] is 9.6% (inactive). The remaining activity in assay [10] was 118% (inactive). For the same compound, the fold change was 0.971 (inactive) and 0.94 (inactive) and 0.843 (inactive) in assay [11] (stronger effect = lower value); 1.34 and 1.14 and 0.908 in assay [11] (setting [19]). In addition, the cell count in assay [11] (setting [20]) was 11000 and 9230 and 9370; in assay [11] (setting [21]) it was 11300 and 9820 and 11100. Further, the z-score was 0.477 (inactive) and 0.601 (inactive) in assay [12] (MELAS cybrid survival, CellTiter-Glo 48 h, stronger effect = higher value); 0.069 and -0.0949 in [12] (Rieske KO mouse fibroblast survival, CellTiter-Glo 72 h); 0.66 (inactive) and 0.275 (inactive) in assay [15]. Further, in assay [13], the remaining NAD was 10 nM (inactive). The luciferase signal in assay [14] is 48 AU (inactive).
On to `CC1CC(O)C2(O)C13CC(=O)OCC2(C)C(C)(O)C(=O)C3` (centres undefined), for which the inhibition in [8] is 17.6% (inactive).
Turning to `FC(F)(F)c1cccc(N2CCNCC2)c1`, the parasite load remaining in assay [16] is 134% (inactive). The viability in assay [16] is 71.2%. Besides, the inhibition in assay [8] was 7.13% (inactive). Further, the activity remaining in assay [17] was 116% (inactive). In addition, the fold change in assay [11] (stronger effect = lower value) was 0.923 (inactive); in assay [11] (setting [19]), 1.38. Further, the values for the cell count in assay [11] (setting [20]) and in [11] (setting [21]) were 9590 and 10400, respectively. Further, in assay [15], the z-score is 0.73 (inactive).
Consider `ClC1=C(Cl)[C@@]2(Cl)[C@@H]3[C@H]4C[C@@H]([C@H]5O[C@@H]45)[C@H]3[C@@]1(Cl)C2(Cl)Cl`, for which, in assay [8], the inhibition is -14% (inactive).
In the case of `O=c1ccc2cc(O[C@@H]3O[C@H](CO)[C@@H](O)[C@H](O)[C@H]3O)c(O)cc2o1`, the parasite load remaining in assay [16] is 71.6% (inactive). In assay [16], this compound registered a viability of 71.7%. Further, the inhibition in [8] is -2.58% (inactive). Also, the red/green cell ratio (normalised) in assay [18] was 1.25 (inactive); in assay [18] (setting [22]), 0.97 (inactive). The normalised cell number is 0.87 and 1.04 in assay [18] (setting [23]); 1.09 and 1 in assay [18] (setting [24]). Besides, in assay [17], the activity remaining was 95.9% (inactive). In addition, in [14], the luciferase signal was 92 AU (inactive).
Regarding `Clc1ccc(COC(Cn2ccnc2)c2ccc(Cl)cc2Cl)c(Cl)c1` (centres undefined), the inhibition in assay [8] is -24.1% (inactive). Moreover, in [18], the red/green cell ratio (normalised) was 1.04 (inactive). Also, the normalised cell number in [18] (setting [23]) was found to be 0.94; in [18] (setting [24]), 0.97. Besides, in [17], the activity remaining was 98.2% (inactive). Moreover, in assay [13], the remaining NAD is 10 nM (inactive). Besides, the luciferase signal in assay [14] is 48 AU (inactive). Besides, the z-score in assay [15] was -1.52 (inactive) and -2.01 (inactive).
Consider `O=C(O)COc1ccc(Cl)cc1Cl`, for which the inhibition in assay [8] was -20.1% (inactive). In assay [18], the red/green cell ratio (normalised) was 1.22 (inactive). Further, the values for the normalised cell number in [18] (setting [23]) and in [18] (setting [24]) were 0.89 and 1.08, respectively.
For `CCCCCCCCCc1ccc(O)cc1` the same measures were 10.5% (inactive), 0.85 (inactive), 1.34 and 1.14.
With `COc1cc2c(cc1OC)-c1c(oc3c4c(ccc3c1=O)OC(C(C)C)C4)CO2` (centres undefined), in assay [8], the inhibition is -6.79% (inactive). Besides, the red/green cell ratio (normalised) in [18] (setting [22]) was 0.93 (inactive). For the same compound, the normalised cell number in assay [18] (setting [23]) amounted to 0.99; in [18] (setting [24]), 0.92.
Consider `C[C@]12CCC(=O)C=C1CCc1ccc(O)cc12`, for which the inhibition in [8] is -3.52% (inactive).
The same measure, in the same setting: with `COP(=O)(NC(C)=O)SC` (centres undefined) the figure was -9.95% (inactive).
